# From PubChem
# Most compounds without a hit are left out; they make up all but 2.8% or so of the library.
# bovine MsrA act: bovine MsrA enzyme activators, primary screen, biochemical, absorbance, HTS | purified bovine MsrA, absorbance read-out | activation, % at 10.6 µM | 360,000 tested, 0.3% active | Methionine sulfoxide reductase A (Bos taurus) | AID 602163, 2012; in the data active = activation above about 7.5%;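 also: 0% = vehicle and 100% = reference activator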
# sPLA2-III inh: human group III sPLA2 inhibitors, primary screen, biochemical, QFRET, BODIPY PC-A2 liposome substrate; Group 3 secretory phospholipase A2 (Homo sapiens), Q9NZ20; inhibition, % at 12.2 µM; QFRET BODIPY PC-A2 liposome hydrolysis, fluorescence; 370,000 tested, 0.56% active; AID 743126, 2013;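 active = inhibition above mean plus 3 SD of compounds lying within the high and low control bounds, cut at about 19% in these data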;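 also: 0% = median of test compound wells and 100% = no enzyme DMSO wells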
# Target sequence (Q9NZ20 whole entry, looked up): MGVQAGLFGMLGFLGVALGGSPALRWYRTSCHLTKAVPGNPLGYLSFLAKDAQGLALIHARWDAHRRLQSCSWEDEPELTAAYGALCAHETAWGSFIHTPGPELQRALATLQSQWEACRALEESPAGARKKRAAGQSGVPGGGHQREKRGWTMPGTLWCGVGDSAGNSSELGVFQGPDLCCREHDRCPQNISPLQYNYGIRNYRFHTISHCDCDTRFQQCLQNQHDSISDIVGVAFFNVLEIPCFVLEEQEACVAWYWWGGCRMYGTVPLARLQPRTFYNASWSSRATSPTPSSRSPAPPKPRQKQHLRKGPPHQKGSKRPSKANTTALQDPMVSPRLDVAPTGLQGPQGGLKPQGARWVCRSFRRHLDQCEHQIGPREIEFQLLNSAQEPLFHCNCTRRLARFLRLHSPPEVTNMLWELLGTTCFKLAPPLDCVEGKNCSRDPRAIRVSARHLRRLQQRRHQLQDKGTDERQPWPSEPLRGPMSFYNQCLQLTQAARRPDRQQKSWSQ
# rCAG binder: binders of r(CAG) RNA repeats, primary screen, biochemical, fluorescence | inhibition, % at 3 µM | AID 651821, 2012 | 370,000 tested, 1.3% active | r(CAG) RNA repeat, TO-PRO-1 dye displacement fluorescence;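 active = inhibition above the plate cutoff, the mean of all test compounds on that plate plus 3 SD, cut at about 35% in these data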;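 also: 0% = DMSO alone and 100% = 100 µM mitoxantrone as full dye displacement; higher means more dye released from RNA so lower well fluorescence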
# MsrA inhibitor: bovine MsrA enzyme inhibitors, primary screen, biochemical, absorbance, HTS. Methionine sulfoxide reductase A (Bos taurus). 360,000 tested, 0.75% active. purified bovine MsrA, absorbance read-out. inhibition, % at 15.5 µM. AID 651718, 2012;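 also: 0% = vehicle wells with enzyme and 100% = reference inhibitor wells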
# MsrA inh confirm: bovine MsrA inhibitors, retest, confirmation, biochemical, absorbance, HTS; shares compounds with MsrA inhibitor; inhibition, % at 15.5 µM; AID 651822, 2012; 2,300 tested, 41% active; purified bovine MsrA, absorbance read-out;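 also: coupled to thioredoxin reductase with NADPH and selenocystamine and DMSO as substrate; 0% = vehicle only and 100% = full effect of reference inhibitor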
# Numbers without * were called inactive; / = not tested or not shown. Rule as the data show it, unless noted: active = inhibition above about 4.5%; inactive = the rest.
SMILES,bovine MsrA act,sPLA2-III inh,rCAG binder,MsrA inhibitor,MsrA inh confirm
COc1cc(Br)c(CCNC(=O)Cc2ccccc2)cc1OC,-1,4,-1,-1,/
Cc1ccc(S(=O)(=O)NCc2ccc(/C=C(/C#N)C(=O)NCc3ccccc3)o2)cc1,-3,-6,-4,4,/
C=CCNc1nc(NCCNC(C)=O)c2sc(-c3ccccc3)cc2n1,3,0,0,4.7*,1
CCCc1cnc(N2CCN(C(=O)c3ccc(F)cc3)CC2)nc1,0,-2,-8,-1,/
O=C(O)CC1S/C(=N/N=C/C=C/c2ccccc2)NC1=O (configuration not stated),-11,-3,4,9.2*,7.8*
N#Cc1c(-c2ccccc2)[nH]c(=S)[nH]c1=O,6,13,1,5.0*,3
O=c1oc2ccccc2c(NC(c2ccccc2)c2ccccc2)c1[N+](=O)[O-],-14,-12,7,62*,56*
Cc1ccc(S(=O)(=O)N2[C@@H](c3cccc(Cl)c3)C(C(=O)O)=CC[C@H]2c2cccc(C)c2)cc1,-2,-1,10,0,/
O=[N+]([O-])c1ccc(O)c(C=NN2CCCCC2)c1,-1,-5,2,0,/
CC(=O)c1ccc(NS(=O)(=O)c2ccc([N+](=O)[O-])cc2)cc1,-4,-5,2,4,/
N#C/C(C(=O)N1CCCCC1)=C1\Nc2ccccc2S1,-8,14,2,8.2*,5.0*
CCN(CC)c1ccc(/C=N/NC(=O)CNC(=O)c2ccccn2)cc1,-7,19,0,6.0*,3
O=C(O)c1ccc(N(c2ccccc2)c2ccccc2)cc1,-5,-2,27,5.1*,2
CCOC(=O)N/N=C/c1ccc(N(CC)CC)cc1O,-7,8,0,6.1*,6.3*
C=CCn1c(CNS(=O)(=O)c2ccc(F)cc2)n[nH]c1=S,0,18,-3,1,/
CCCCc1c(-c2ccccc2OC)ncn1Cc1c(Cl)cccc1Cl,/,-10,2,0,/
C=CCc1c(C)nc(C)nc1N/N=C/c1ccccc1,-3,-3,-4,4.7*,4.8*
COCCNC(=S)N(CCO)Cc1cc2cc3c(cc2[nH]c1=O)OCO3,-7,8,2,5.1*,5.1*
COc1ccc(C(=O)/C=C/c2ccsc2)cc1CSCC(=O)O,-6,2,11,4.7*,4
COc1ccc(/C=C\C(=O)c2c(O)ccc3c(C)cc(=O)oc23)cc1OC,-3,-8,19,5.2*,4
O=C(NNC(=S)Nc1cccc(C(F)(F)F)c1)c1ccncc1,-2,19,5,4.8*,1
CS(=O)(=O)N(CC(=O)Nc1ccccc1Sc1ccccc1)c1cccc(Br)c1,0,-18,6,1,/
Cc1nn(-c2ccccc2Cl)c(Cl)c1/C=N/Nc1cccc(C(=O)O)c1,-3,-5,19,1,/
COc1ccc(C(=O)N/C(=C\c2cn(C)c3ccccc23)C(=O)N2CCOCC2)cc1OC,-4,-2,-1,4.8*,2
Cc1nc(C)c(-c2csc(Nc3ccc(N)cc3)n2)s1,-3,-2,15,0,/
SMILES,bovine MsrA act,sPLA2-III inh,rCAG binder,MsrA inhibitor,MsrA inh confirm
Fc1ccccc1Nc1nc2ccccc2n2nnnc12,-4,-11,4,11*,7.3*
Cn1cc(/C=N/NC(=O)c2cc3cc(Br)ccc3o2)c2ccccc21,-1,19,8,1,/
CCOC(=O)C1CCN(c2ncnc3c2cnn3C)CC1,-2,/,/,/,/
O=S1(=O)CCOC[C@H](CC2CCCCC2)N1Cc1ccccc1,-1,8,-1,0,/
O=C(Nc1cccc(C(=O)O)c1)/C(=C\c1ccc2c(c1)OCO2)NC(=O)c1ccccc1,-6,2,8,5.5*,3
Nc1ccc(O)c2c1C(=O)c1ccccc1C2=O,-2,1,24,0,/
Cc1ccccc1C(=O)OCn1nnc2ccccc2c1=O,-3,-5,0,0,/
CN(/N=C/c1cccs1)c1cc(=O)n(C)c(=O)[nH]1,-8,7,3,9.0*,5.8*
CC1(C)CC(=O)c2sc(NS(=O)(=O)c3ccc([N+](=O)[O-])cc3)nc2C1,-2,-15,22,6.3*,4
CCOC(=O)N=Nc1c2ccccc2c2nc3no[nH]c3nc12,-9,-6,-1,14*,18*
O=C(CSc1ccc(-c2nc3ccccc3[nH]2)cn1)N1CCN(C(=O)c2ccco2)CC1,-5,-1,11,5.1*,2
O=C1OC(c2ccc(Cl)cc2)=N/C1=C\C=C\c1ccco1,0,-3,11,4.7*,4
C[C@@H]1CN([C@H](C)CO)C(=O)c2cc(Br)cnc2O[C@@H]1CN(C)C(=O)Nc1ccccc1,-4,8,1,0,/
O=Cc1cn(-c2ccccc2)nc1-c1ccncc1,-1,7,0,6.0*,2
Cc1ccc(Nc2ccc(C(N)=O)cc2[N+](=O)[O-])cc1C,-4,10,2,19*,12*
O=C(O)CC1S/C(=N/N=C/C=C/c2ccccc2[N+](=O)[O-])NC1=O (configuration not stated),-4,-2,4,6.2*,6.3*
S=c1[nH]nc(-c2ccccc2)n1/N=C/c1ccc(-c2ccccc2Cl)o1,-3,-7,17,1,/
O=C(N/N=C/c1cccn1-c1cccc(C(=O)O)c1)Nc1ccccc1,0,-22,22,3,/
CN(C)S(=O)(=O)c1cccc(N2C(=O)CC3(CCCCC3)CC2=O)c1,-14,8,-2,1,/
CCN(CC)C(=O)CSc1nc(-c2cccs2)cc(-c2cccs2)c1C#N,-2,0,5,2,/
COc1ccc(C(C)=NNC(=O)c2cccc(S(=O)(=O)N3CCCC3)c2)cc1,-3,-1,1,0,/
S=c1[nH]nc(Nc2ccc(Cl)cc2)s1,3,14,-1,0,/
O=C(CCC(=O)N/N=C/c1c[nH]c2ccccc12)NCc1ccccc1,-4,0,0,0,/
COc1ccc(CN2c3c(Br)cccc3C(=O)CS2(=O)=O)cc1,-5,/,/,/,/
COc1ccccc1S(=O)(=O)N(C)C[C@H]1Oc2cc(Br)ccc2S(=O)(=O)N([C@H](C)CO)C[C@H]1C,/,-26,5,5.6*,0
CCC(C)(C)NC(=O)c1ccc(Sc2nncn2C)c([N+](=O)[O-])c1,1,8,-2,1,/
Cc1ccc(OCC(=O)N/N=C/C=C/c2ccco2)cc1,-11,-3,18,4.7*,2
COC(=O)C(NC(=O)c1ccccc1)=C1C=C(C)OC(C)=C1,0,4,0,5.3*,4
COc1ccc(C(=O)c2ccccc2C(=O)c2ccccc2)cc1,-3,11,-1,1,/
COc1ccccc1CNC(=O)c1oc2ccc(S(=O)(=O)N3CCOCC3)cc2c1C,-3,0,2,0,/
